Screening results deposited in PubChem by National Center for Advancing Translational Sciences (NCATS).
D1 antag: blocks dopamine activation of the human D1 receptor; P21728; HEK293 TREx D1 cells, calcium flux, dopamine EC80; stronger effect = lower value; activity change, negative = inhibition, % at 10 µM; 3.2% of 360,000 active; in the data active means activity change below about -30%; further: on the % scale 0 is the no-effect control and ±100 the full control effect
Target sequence (P21728 whole entry, looked up): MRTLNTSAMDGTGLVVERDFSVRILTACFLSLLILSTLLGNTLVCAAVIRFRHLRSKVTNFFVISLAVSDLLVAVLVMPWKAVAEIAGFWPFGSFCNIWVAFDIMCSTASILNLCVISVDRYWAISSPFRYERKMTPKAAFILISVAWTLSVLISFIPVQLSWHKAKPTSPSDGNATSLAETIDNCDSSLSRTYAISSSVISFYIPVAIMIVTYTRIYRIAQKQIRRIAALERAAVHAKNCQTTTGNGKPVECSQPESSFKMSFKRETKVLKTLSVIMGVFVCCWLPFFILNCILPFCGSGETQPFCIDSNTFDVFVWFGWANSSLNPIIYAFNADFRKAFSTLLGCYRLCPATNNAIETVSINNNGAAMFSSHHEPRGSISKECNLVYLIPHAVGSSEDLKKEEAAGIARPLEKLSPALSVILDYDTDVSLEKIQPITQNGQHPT
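Tetracycline-induced HEK293 T-REx cells with force-coupled D1 receptor were loaded with a no-wash calcium dye. Compound was added after a 10 s baseline and read kinetically for 180 s; EC80 dopamine was then added and calcium flux followed another 180 s.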
D1 potentiator: potentiators of human D1 dopamine receptor. HEK293 TREx D1 cells, calcium flux, dopamine EC20 potentiation. P21728. 0.036% of 360,000 active. potentiation, % at 10 µM; in the data active means potentiation above about 30%; further: 0% is about no effect
DRD3 antagonist: blocks the human D3 dopamine receptor. P35462. D3R cells, DiscoveRx beta-arrestin luminescence, antagonist mode; stronger effect = lower value. max response, negative = inhibition, %. 2.5% of 360,000 active; in the data active means max response below about -50%; inconclusive means no clear call, values can overlap the other calls; further: on the % scale 0 is the no-effect control and ±100 the full control effect
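Cells expressing the human receptor were seeded at 1500 cells/well, incubated overnight at 37 degrees C in 5% CO2, then exposed to library compounds with dopamine controls for 90 minutes at 37 degrees C before luminescent detection.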
D1 agonist: activates the human D1 dopamine receptor. P21728. HEK293 T-REx D1 cells, calcium flux, agonist mode. activation, % at 2 µM. 1% of 360,000 active. AID 504660; in the data active means activation above about 30%; further: 0% is about no effect
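Inducible HEK293 T-REx D1 cells, force-coupled to calcium signalling, were plated at 4000 cells/well with tetracycline and held overnight at 30 C. After no-wash calcium dye loading, compound-evoked calcium rise over 180 s flagged agonists.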
D3 ag: D3 dopamine receptor (human) agonism | D3R DiscoveRx beta-arrestin cells, luminescence, 90 min | max activation, % | 0.58% of 410,000 active | AID 652048; in the data active means max activation above about 30%; further: 0% is about no effect
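Agonist mode: compounds and dopamine controls were applied to plated cells for 90 min at 37 degrees C after an overnight attachment at 1500 cells/well. Luminescent read-out followed 30 - 60 minutes at room temperature with DiscoveRx detection reagent.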
An asterisk follows results filed as active; ? = inconclusive; · = no result shown. Hits are enriched below; roughly 6% of the tested compounds scored in any of these assays.

SMILES | D1 antag | D1 potentiator | DRD3 antagonist | D1 agonist | D3 ag
CC(=O)c1ccc(OC2(C)CCN(Cc3ccc(C)cc3)C2)cc1 (stereo not drawn) | · | · | -102* | · | -11
CCOC(=O)CSc1nc2cc3c(cc2c(=O)n1Cc1ccc(C(=O)NCCc2ccc(OC)c(OC)c2)cc1)OCO3 | -12 | -3 | · | 3 | 0
CCCCNC(=S)Nc1ccc2nc(N3CCN(CC)CC3)cc(C)c2c1 | 0 | -15 | 19 | 2 | -5
CCn1ccc2cc(S(=O)(=O)N3CCCN(C(=O)Nc4ccc(C)cc4)CC3)ccc21 | 9 | 1 | · | 1 | 1
COc1cc(C=NNC(=O)C(=O)Nc2cccc(Cl)c2)cc(OC)c1O | · | · | 13 | · | -1
Cc1ccc(S(=O)(=O)N2CCC(C(=O)NCC3CC3)CC2)cc1 | 9 | -1 | 0 | -4 | 6
CC(=O)NC(Cc1cccc(C)c1)C(=O)NC1CCN(S(=O)(=O)c2ccccc2)CC1 (stereo not drawn) | -36* | -6 | 2 | 2 | 2
CCOC(=O)[C@H](CCc1ccccc1)N[C@@H](C)C(=O)N1[C@H](C(=O)O)C[C@@H]2CCC[C@@H]21 | · | · | 25 | · | 17
CC1CCN(CCCCOc2ccc([N+](=O)[O-])cc2)CC1 | -44* | -2 | -29 | 2 | -36
CS(=O)(=O)c1ccc(Cl)c(C(=O)NC2CCSc3ccccc32)c1 (stereo not drawn) | -45* | -9 | -20 | 1 | 0
N/C(=N\OC(=O)c1ccccc1Br)c1ccc([N+](=O)[O-])cc1 | -8 | -4 | -71* | 7 | 3
N#Cc1nc(COc2ccc(Br)cc2)oc1N1CCN(Cc2ccccc2)CC1 | -9 | -6 | -25 | 9 | -9
O=C(CCCC(=O)Nc1cccnc1)Nc1cccnc1 | 8 | -3 | 25 | 3 | 6
COC(=O)C1(C)CCc2cc(OC)ccc2C1=O (stereo not drawn) | -46* | 5 | 17 | 0 | -2
COc1ccccc1NC(=O)c1ccc(S(=O)(=O)N2CCC(C)CC2)cc1 | -32* | -4 | -22 | 2 | -3
Cc1cc(=O)[nH]c(Cc2ccc(OC(C)C)cc2)n1 | -76* | -4 | 5 | 1 | 7
CC1=C(C(=O)Nc2ccc(C(=O)NCCCN3CCCCC3C)cc2)SCCO1 (stereo not drawn) | · | · | 16 | · | -10
CCOC(=O)c1ccccc1NC(=O)CC(C)CC(=O)O (stereo not drawn) | 8 | -9 | 0 | 7 | -15
O=C(NCCCn1ccnc1)c1ccccc1Br | -11 | 2 | -10 | 3 | -2
Cc1ccc2nc(N/C(=N/S(=O)(=O)c3ccc(F)cc3)c3ccccc3)sc2c1 | -44* | -13 | -3 | 9 | 4
c1ccc(CN2CCc3[nH]c4ccccc4c3C2)cc1 | · | · | -97* | · | -11
N#C/C(=C\Nc1ccc2c(c1)OCCO2)c1nc(-c2ccccc2)cs1 | -42* | -8 | 16 | 0 | 2
CCN(CC)CCOC(=O)c1cc(Cl)c(N)cc1OC | -1 | -3 | -58* | -2 | -70
Cc1cccc(N2CCN(C(=O)CNC(=O)C3CCCCC3)CC2)c1C | 0 | -2 | 0 | 8 | 5
CN1CCN(CCCOc2ccc(-c3ccccc3)cc2)CC1 | -33* | -1 | -15 | 18 | -9
SMILES | D1 antag | D1 potentiator | DRD3 antagonist | D1 agonist | D3 ag
COc1ccccc1OCC(=O)NCC(c1ccc(Cl)cc1)N1CCCCC1 (stereo not drawn) | 6 | 0 | · | -2 | -19
CCOc1ccc(C2C(C#N)=C(N)SC(N)=C2C#N)c(OCC)c1 | 3 | 2 | 39 | 3 | 5
Cc1oc2ccc(O)c(CN(C)Cc3ccccc3)c2c1C(=O)Nc1ccccc1 | -44* | -4 | · | -2 | -11
Cc1cc(C)n2cc(CSc3nnc(N)s3)nc2n1 | -3 | -6 | -53* | 3 | 1
COc1cc(CNCCN2CCOCC2)ccc1OCc1ccc(Cl)cc1Cl | -11 | -2 | -64* | 0 | 0
O=C(NCCS(=O)(=O)N1CCN(c2ccccc2F)CC1)c1ccco1 | 1 | -2 | -9 | 0 | -9
CC(C)NS(=O)(=O)c1ccc(OCC(=O)Nc2ccc(F)cc2)cc1 | -7 | 4 | 5 | 0 | 4
CS(=O)(=O)C1=NSC2=NC(=O)/C(=C\c3cccn3-c3ccc(Cl)cc3)C(=N)N21 | -36* | -5 | -6 | 4 | -12
CCCN(C(=O)c1ccc2c(SCC(=O)O)c3c(nc2c1)CCC3)c1cccc(C)c1 | -39* | -5 | 7 | 0 | 3
CCOc1ccc(-c2nc(S(=O)(=O)c3ccccc3)c(NC)o2)cc1 | -6 | -4 | 6 | 1 | 7
CCOC(=O)c1c(NC(=O)CSc2ncccn2)sc2c1CC(C)(C)NC2(C)C | 6 | 8 | 4 | 4 | 3
NC(=S)NC(=O)/C=C/c1ccccc1 | 1 | -7 | -7 | -1 | -3
Cc1noc(C)c1C(=O)N1CCC1(C)C(=O)NS(=O)(=O)c1cccc(Cl)c1 (stereo not drawn) | · | · | -5 | · | 30*
COc1ccc(C)cc1NC(=O)COc1cc(=O)n(C)c2ccccc12 | -5 | -3 | · | 0 | 1
CCOc1ccc(NS(=O)(=O)c2ccc(NC(=S)NC(=O)C(C)C)cc2)cc1 | 10 | -4 | -21 | 32* | -5
COc1ccc(NC(=O)NC2(C(=O)N3CCN4CCCC4C3)CCCCC2)cc1 (stereo not drawn) | 3 | -5 | 1 | 3 | 31*
Cc1ccc(NC(=S)N2CCN(Cc3ccccc3)CC2)cc1 | -19 | -1 | 0 | 1 | 3
CCOC(=O)C1CCCN(Cc2ccc(-c3ccccc3)cc2)C1 (stereo not drawn) | -17 | 5 | -27 | 4 | -15
Nc1c(-c2ccccc2)sc2ccc3ccccc3[n+]12 | 0 | 0 | -5 | 0 | -3
CCc1ccc(-c2nn(CC(=O)NC3CCCC3)c3c2cnc2ccc(C)cc23)cc1 | 19 | -2 | · | 1 | 1
NCCc1nnc(SCc2ccc(Cl)cc2)o1 | -2 | 0 | · | 0 | -12
CCN1CCN(c2oc(-c3ccccc3C)nc2S(=O)(=O)c2ccccc2)CC1 | 1 | -7 | -83* | 10 | -36
Cc1nnc(SCc2cc(=O)n3c(C)cccc3n2)s1 | -28 | 4 | · | 0 | -3
C=CCn1c(-c2ccccc2)c[nH]c1=S | 7 | -4 | -68* | 6 | -3
COc1ccc2nc(N(CCN(C)C)C(=O)/C=C/c3cccs3)sc2c1 | -6 | -3 | -1 | 5 | -12
COc1cc2oc3cc(C#Cc4ccc(N)cc4)ccc3c(=O)c2cc1OC | · | · | 103 | · | 57*
CCOC(=O)C(C)N1C(=O)S/C(=C/c2cc(C)n(-c3ccncc3)c2C)C1=O (stereo not drawn) | -1 | -5 | 43 | 4 | 0
